Bioassay records from PubChem.
Sampled rows, rich in hits. Any-hit rate of the full collection: about 3.4%.
ERb SRC1 inh: blocks coactivator binding to human estrogen receptor beta. TR-FRET ER-beta LBD / SRC1-Cy5 peptide binding; receptor agonist-loaded with 1 µM estradiol. inhibition, % at 25.6 µM. 86,000 tested, 1.3% active. AID 633;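 active = compounds whose percent inhibition of the receptor-coactivator binding signal exceeds about 50% in the single-dose screen, limit read from the data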;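 note: 0% = receptor plus peptide wells without compound and 100% = peptide-only wells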
PTPN22 inh 2: blocks human PTPN22 phosphatase activity; Q9Y2R2; recombinant LYP catalytic domain, DiFMUP fluorescence; inhibition, % at 2 µM; 96,000 tested, 0.21% active;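 active = inhibition at 2 µM at or above a set limit, the screen mean plus 3 SD, cut at about 24% in these data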;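 note: 0% = DMSO with enzyme and 100% = enzyme fully blocked by orthovanadate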
ERa coact inh: blocks coactivator binding to human estrogen receptor alpha; AID 629; TR-FRET ER-alpha LBD / SRC-1 peptide, estradiol-bound; 86,000 tested, 1.7% active; inhibition, % at 25.6 µM; in the data active = inhibition above about 50%;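 note: 0% = receptor plus peptide control and 100% = peptide only without receptor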
FAK inh: inhibitors of human focal adhesion kinase; 97,000 tested, 0.84% active; biochemical FAK kinase activity assay; AID 727; inhibition, %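 (tested at 7 µM)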; in the data active = inhibition above about 19%;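 note: 0% = DMSO and 100% = reference compound high control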
PTPN22 act: activators of human LYP (PTPN22) phosphatase; Q9Y2R2; recombinant LYP, DiFMUP fluorescence; 0 = plate median, 100 = signal doubled; activation, % at 2 µM; 96,000 tested, 0.11% active;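 active = activation at 2 µM above a set limit, the mean plus 5 SD, cut at about 37% in these data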
ERa coact pot: enhances coactivator binding to human estrogen receptor alpha; P03372; coactivator binding (% of control), % at 25.6 µM; TR-FRET ERalpha-LBD/SRC-Cy5 coactivator binding, 2 h; 100 = basal binding, no effect; 86,000 tested, 1.3% active; in the data active = activity above about 200%;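 note: binding measured in presence of low estradiol as agonist stimulus; 0% = peptide alone without receptor and 100% = receptor with peptide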
* = called active by the depositor; [ ] = dose if it differs, or a comment.

`Cc1cc(-c2csc(N)n2)c(C)n1CCc1ccccc1` gave ERb SRC1 inh 11.0, PTPN22 inh 2 9.3, ERa coact inh 19.1, FAK inh 0.3, PTPN22 act -11.4 and ERa coact pot 83.5.
For Cn1nc(CC(=O)N2CCN(c3ccccc3)CC2)c2ccccc2c1=O the results were ERb SRC1 inh -13.0, PTPN22 inh 2 6.1, ERa coact inh -3.7, FAK inh -7.9, PTPN22 act -7.7 and ERa coact pot 119.3.
Screening N#CC1=C(SCC(=O)NC2CC2)NC(=O)C(C#N)C12CCCCC2 (configuration not stated) returned ERb SRC1 inh -13.3, PTPN22 inh 2 -8.6, ERa coact inh -6.7, FAK inh -5.4, PTPN22 act 9.2 and ERa coact pot 128.6.
Screening O=C(NCc1ccc(Cl)cc1)c1cc(-c2cccs2)on1 returned ERb SRC1 inh 14.4, PTPN22 inh 2 -12.4, ERa coact inh 95.5*, FAK inh 1.3, PTPN22 act 8.9 and ERa coact pot 98.3.
`O=C1CC(N2CCN(c3ccc(C(=O)c4ccc(F)cc4)cc3)CC2)C(=O)N1` (configuration not stated) gave ERb SRC1 inh 5.2, PTPN22 inh 2 -7.0, ERa coact inh -3.8, FAK inh 4.0, PTPN22 act 4.4 and ERa coact pot 220.7*.
Screening CCOC(=O)c1sc(NC(=O)Nc2ccc(Cl)cc2)nc1C returned PTPN22 inh 2 8.6, FAK inh 9.6 and PTPN22 act -3.8.
`O=C(Nc1ccc(-c2nc3ccccc3o2)cc1)c1ccc2c(c1)OCO2` gave ERb SRC1 inh 43.8, PTPN22 inh 2 -7.1, ERa coact inh 57.2*[fluorescence artefact?], FAK inh 0.1, PTPN22 act 2.3 and ERa coact pot 184.8.
Screening COc1ccc(-c2ccc(-c3noc(-c4ccccc4OC)n3)c(OC)n2)cc1 returned ERb SRC1 inh 4.2, PTPN22 inh 2 10.1, ERa coact inh 33.1, FAK inh -4.2, PTPN22 act -6.3 and ERa coact pot 231.1*.
For COc1cccc(-c2nnc(NC(=O)Cc3cccs3)s2)c1 the results were ERb SRC1 inh 50.0, PTPN22 inh 2 -2.3, ERa coact inh 63.1*, FAK inh -5.6, PTPN22 act 3.9 and ERa coact pot 129.3.
COc1ccccc1/C=C1\NC(=S)N(CC2CCCO2)C1=O (configuration not stated) was read as PTPN22 inh 2 -3.8, FAK inh -3.5 and PTPN22 act 6.9.
CCOC(=O)N1CCN(c2c(NCCCOC(C)C)c(=O)c2=O)CC1 was read as ERb SRC1 inh -13.3, ERa coact inh 0.0 and ERa coact pot 213.4*.
`Clc1ccc(C2=Nn3c(nnc3-c3cc(-c4ccccc4)n[nH]3)SC2)cc1` gave PTPN22 inh 2 27.5*, FAK inh -2.9 and PTPN22 act -23.6.
Screening COc1ccc(-c2csc(NC(=O)c3cc(C)on3)c2C#N)cc1OC returned ERb SRC1 inh -5.2, PTPN22 inh 2 4.0, ERa coact inh -0.9, FAK inh -0.4, PTPN22 act -6.6 and ERa coact pot 263.9*.
`COc1ccc(-c2nc3cc(NC(=O)Cc4ccc(OC)c(OC)c4)ccc3o2)cc1` gave ERb SRC1 inh 16.4, PTPN22 inh 2 11.6, ERa coact inh 26.8, FAK inh 9.6, PTPN22 act -7.9 and ERa coact pot 273.2*[fluorescence artefact?].
`Cc1nc2c(ccc3nc(NC(=O)c4ccc(S(=O)(=O)N(C)C)cc4)sc32)s1` gave ERb SRC1 inh 12.3, PTPN22 inh 2 0.9, ERa coact inh 18.7, FAK inh -2.7, PTPN22 act -4.2 and ERa coact pot 241.3*[fluorescence artefact?].
CCn1ncc(Br)c1C(=O)Nc1ccccc1C(=O)OC was read as ERb SRC1 inh -4.0, PTPN22 inh 2 4.6, ERa coact inh -8.0, FAK inh 53.1*, PTPN22 act -7.0 and ERa coact pot 98.2.
Screening C=CCn1c(-c2ccc(S(=O)(=O)N3CCOCC3)cc2)csc1=Nc1ccccc1 returned ERb SRC1 inh -25.4, PTPN22 inh 2 5.6, ERa coact inh -7.0, FAK inh 1.4, PTPN22 act -2.8 and ERa coact pot 214.8*.
O=C(CSCC(=O)N1CCCCC1)OCC(=O)c1c[nH]c2ccccc12 was read as ERb SRC1 inh 9.1, PTPN22 inh 2 5.4, ERa coact inh 3.5, FAK inh 6.0, PTPN22 act -7.7 and ERa coact pot 106.9.
`COc1ccc(CC(=O)Nc2cccc(-c3nnc(-c4ccccc4)o3)c2)cc1OC` gave ERb SRC1 inh 16.9, PTPN22 inh 2 -5.3, ERa coact inh 29.6, FAK inh -2.6, PTPN22 act 1.0 and ERa coact pot 138.4.
